From PubChem BioAssay (NCATS)
Several values for one entry are separate records, joined by “and”; a condition that tells them apart may be missing. Equal entries are not always repeated. Records with an inconclusive call do not appear. Activity calls are given as the source filed them. The call rests on the fitted dose curve; in most records, active means well fitted curve in the direction sought with a large enough effect; inconclusive means small, poorly fitted or top-dose-only effect, or another doubt; inactive means no such curve, though single readings can be large; an effect the other way counts as inactive or inconclusive.

What was measured:
[1] = Quantitative highthroughput screen to assess conditional lethalithy of NOMO1 cells grown in RPMI1640 with untreated serum (RPMI+s) (AID 1963876); further: nearly all actives have a fitted effect of over 35% in size;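 on viability: 100% = DMSO wells and 0% = empty wells without cells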
Outline: (§1)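 Each medium arm—HPLM with 10% dialyzed FBS, or RPMI1640 with 5 mM glucose and 10% untreated or dialyzed FBS—was screened against an 11-point, 3-fold compound titration for 48 h at 37 °C, with CellTiter-Glo luminescence as endpoint.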

[2] = Quantitative highthroughput screen to assess conditional lethalithy of NOMO1 cells grown in RPMI1640 with dialyzed fetal bovine serum (RPMI+ds) (AID 1963877); further: nearly all actives have a fitted effect of over 30% in size;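 on viability: series mostly up to about 46 µM; 100% = DMSO control wells and 0% = empty wells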
Outline: as §1

[3] = Quantitative highthroughput screen to assess conditional lethalithy of NOMO1 cells grown in Human Plasma-Like Medium with dialyzed fetal bovine serum (HPLM+ds) (AID 1963878); further: nearly all actives have a fitted effect of over 35% in size;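 on viability: 100% = DMSO wells and 0% = empty wells on each plate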
Outline: as §1

[4] = Quantitative highthroughput screen to assess conditional lethalithy of P12 Ichikawa cells grown in Human Plasma-Like Medium with dialyzed fetal bovine serum (HPLM+ds) (AID 1963879); details: Potency: viability; further: nearly all actives have a fitted effect of over 35% in size; on viability: series mostly up to about 46 µM
Outline: as §1

[5] = Quantitative highthroughput screen to assess conditional lethalithy of P12 Ichikawa cells grown in RPMI1640 with dialyzed fetal bovine serum (RPMI+ds) (AID 1963880); details: Potency: P12-Ichikawa viability; further: nearly all actives have a fitted effect of over 35% in size;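 on viability: 100% = DMSO wells and 0% = empty wells on each plate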
Outline: as §1

[6] = Quantitative highthroughput screen to assess conditional lethalithy of P12 Ichikawa cells grown in RPMI1640 with untreated serum (RPMI+s) (AID 1963881); details: Potency: viability; further: nearly all actives have a fitted effect of over 35% in size;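 on viability: series mostly up to about 46 µM; 100% = DMSO wells and 0% = empty wells without cells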
Outline: as §1

[7] = Quantitative highthroughput screen to assess conditional lethalithy of SEM cells grown in Human Plasma-Like Medium with dialyzed fetal bovine serum (HPLM+ds) (AID 1963882); further: nearly all actives have a fitted effect of over 35% in size; on viability: series mostly up to about 46 µM
Outline: as §1

[8] = Quantitative highthroughput screen to assess conditional lethalithy of SEM cells grown in RPMI1640 with unreated serum (RPMI+s) (AID 1963883); further: nearly all actives have a fitted effect of over 35% in size;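 on viability: 100% = DMSO wells and 0% = empty wells without cells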
Outline: as §1

[9] = Cellular viability qHTS for adrenocortical cancer (ACC) cell line SW-13 (AID 1963989); details: SW-13 ACC cells viability, CellTiter-Glo, 48 h; activity (max response): active compounds read low; further: nearly all actives have a fitted effect of over 65% in size;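 on activity (max response): cells grown in serum-free medium with ITS supplement; on the % scale 0 is the no-effect control and ±100 the full control effect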
Outline: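 SW-13 cells in ITS-supplemented serum-free DMEM were plated overnight, then exposed for 48 h at 37C to compound titrations (up to 46 uM final). Viability was read by CellTiter-Glo luminescence; four-parameter logistic fits gave IC50 and efficacy.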

[10] = Cellular viability qHTS for adrenocortical cancer (ACC) cell line NCI-H295R (AID 1963990); further: nearly all actives have a fitted effect of over 60% in size
Outline: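 Luminescent ATP read-out (CellTiter-Glo, 20 min RT) after 48 h drug exposure of NCI-H295R cells; a titration up to 46 uM final. Data normalized to doxorubicin (100% inhibition) and DMSO (0%); 4-parameter fit gives IC50, max response.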

[11] = Quantitative highthroughput screen to assess conditional lethalithy of SEM cells grown in RPMI1640 with dialyzed fetal bovine serum (RPMI+ds) (AID 1963884); further: nearly all actives have a fitted effect of over 35% in size;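 on viability: series mostly up to about 46 µM; 100% = DMSO control wells and 0% = empty wells without cells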
Outline: as §1
Potency means the concentration at half of the fitted maximal effect.

Nc1cccc(S(=O)(=O)N2CCCN(S(=O)(=O)c3ccc4c(c3)OCCO4)CC2)c1
inactive: Potency [1] | Potency [2] | Potency [3] | Potency [4] | Potency [5] | Potency [6] | Potency [7] | Potency [8] | activity (max response) [9] -19.9% | Potency [10]

CC(=O)O[C@H]1C[C@@H]2CC[C@H]3[C@H]4C[C@H]([N+]5(C)CCCCC5)[C@@H](OC(C)=O)[C@@]4(C)CC[C@@H]3[C@@]2(C)C[C@H]1[N+]1(C)CCCCC1
inactive: Potency [1] | Potency [2] | Potency [3] | Potency [4] | Potency [5] | Potency [6] | Potency [7] | Potency [8] | activity (max response) [9] 7.56% | Potency [10]

O=C(CS(=O)Cc1ccco1)NCC=CCOc1cc(CN2CCCCC2)ccn1 (stereo not given)
inactive: Potency [1] | Potency [2] | Potency [3] | Potency [4] | Potency [5] | Potency [6] | Potency [7] | Potency [11]

CC[C@H]1OC(=O)[C@H](C)[C@@H](O[C@H]2C[C@@](C)(OC)[C@@H](O)[C@H](C)O2)[C@H](C)[C@@H](O[C@@H]2O[C@H](C)C[C@H](N(C)C)[C@@H]2O)[C@](C)(OC)C[C@@H](C)C(=O)[C@H](C)[C@@H](O)[C@]1(C)O
inactive: Potency [1] | Potency [2] | Potency [3] | Potency [4] | Potency [5] | Potency [6] | Potency [7] | Potency [11]

CN(CCOc1ccc(CC2SC(=O)NC2=O)cc1)c1ccccn1 (stereo not given)
inactive: Potency [1] | Potency [2] | Potency [3] | Potency [4] | Potency [5] | Potency [6] | Potency [7] | Potency [8] | activity (max response) [9] -2.77% and -12.8% | Potency [10]

O=C(NCCCCN1CCOCC1)c1cc2ccccc2o1
inactive: Potency [1] | Potency [2] | Potency [3] | Potency [4] | Potency [5] | Potency [6] | Potency [8] | Potency [11] | activity (max response) [9] 10.7% | Potency [10]

CS[C@H]1SC[C@@H]2C(=O)N(C)[C@H](C(C)C)C(=O)OC[C@H](NC(=O)c3cnc4ccccc4n3)C(=O)N[C@H](C)C(=O)N(C)[C@@H]1C(=O)N(C)[C@H](C(C)C)C(=O)OC[C@H](NC(=O)c1cnc3ccccc3n1)C(=O)N[C@H](C)C(=O)N2C
active: Potency [1] 20.9 nM | Potency [2] 20.9 nM | Potency [3] 14.8 nM | Potency [4] 20.9 nM | Potency [5] 10.5 nM | Potency [6] 14.8 nM | Potency [8] 2.6 nM

C=C1C(=CC=C2CCC[C@]3(C)[C@@H]([C@H](C)C=C[C@H](C)C(C)C)CC[C@@H]23)C[C@@H](O)C[C@@H]1O
inactive: activity (max response) [9] -0.683% | Potency [10]
active: Potency [1] 16600 nM | Potency [2] 20900 nM | Potency [3] 8330 nM | Potency [4] 8330 nM | Potency [5] 14800 nM | Potency [6] 9350 nM

COC(=O)C[C@](O)(CCCC(C)(C)O)C(=O)O[C@@H]1C(OC)=C[C@]23CCCN2CCc2cc4c(cc2[C@H]13)OCO4
inactive: Potency [1] | Potency [2] | Potency [3] | Potency [4] | Potency [5] | Potency [7] | Potency [8] | activity (max response) [9] -15.2% | Potency [10]

O=[N+]([O-])c1ccc(Nc2ccccc2-c2ccccc2)c2nonc12
active: Potency [9] 8910 nM | Potency [10] 11200 nM
inactive: Potency [1] | Potency [2] | Potency [3] | Potency [4] | Potency [5] | Potency [6]

O=C(C=CC=Cc1ccc2c(c1)OCO2)N1CCCCC1
inactive: Potency [1] | Potency [2] | Potency [3] | Potency [4] | Potency [5] | Potency [7] | Potency [11]

COCCn1c2c([n+](Cc3cnccn3)c1C)C(=O)c1ccccc1C2=O
active: Potency [1] 132 nM | Potency [2] 105 nM | Potency [3] 66.2 nM | Potency [4] 235 nM | Potency [5] 187 nM | Potency [7] 16.6 nM | Potency [8] 66.2 nM | Potency [11] 41.8 nM | Potency [10] 2820 nM

COc1cc([C@H]2Oc3cc([C@H]4Oc5cc(O)cc(O)c5C(=O)[C@H]4O)ccc3O[C@H]2CO)ccc1O
inactive: Potency [1] | Potency [2] | Potency [3] | Potency [4] | Potency [5] | Potency [6] | Potency [8]

C[C@@H]1O[C@@H](O[C@H]2CC[C@@]3(C)[C@H](CC[C@@H]4[C@H]3C[C@@H](O)[C@]3(C)[C@@H](C5=CC(=O)OC5)CC[C@]43O)C2)C[C@H](O)[C@@H]1O[C@H]1C[C@H](O)[C@H](O[C@H]2C[C@H](O)[C@@H](O)[C@@H](C)O2)[C@H](C)O1 (stereo in doubt)
active: Potency [1] 605 nM | Potency [2] 382 nM | Potency [3] 191 nM | Potency [4] 85.5 nM | Potency [5] 191 nM | Potency [6] 270 nM | Potency [8] 382 nM | Potency [11] 270 nM

CCN(CC)CCOc1ccc(C(=C(Cl)c2ccccc2)c2ccccc2)cc1
inactive: Potency [1] | Potency [2] | Potency [3] | Potency [4] | Potency [7] | Potency [8] | Potency [11]
active: Potency [5] 20900 nM

O=C1Nc2ccc(I)cc2C1=Cc1cc(Br)c(O)c(Br)c1
inactive: Potency [1] | Potency [2] | Potency [3] | Potency [4] | Potency [5] | Potency [7]
active: Potency [8] 16600 nM | Potency [11] 18700 nM

N[C@@H](CC(=O)N1CCn2c(nnc2C(F)(F)F)C1)Cc1cc(F)c(F)cc1F
inactive: Potency [1] | Potency [2] | Potency [3] | Potency [4] | Potency [5] | Potency [6] | activity (max response) [9] -2.25% | Potency [10]

CC(=O)[C@H]1CC[C@H]2[C@@H]3CCC4=CC(=O)CC[C@]4(C)[C@H]3CC[C@]12C
inactive: Potency [1] | Potency [2] | Potency [3] | Potency [4] | Potency [5] | Potency [7] | Potency [8]

Cn1cc(-c2ccc3nnc(Sc4ccc5ncccc5c4)n3n2)cn1
inactive: Potency [1] | Potency [2] | Potency [3] | Potency [4] | Potency [5] | Potency [6] | Potency [8] | Potency [11] | activity (max response) [9] -4.92% | Potency [10]
